Holding throughout (test): NCI-60 one-dose screen, 48 h (100 = growth as untreated, 0 = no growth, -100 = all killed)
In one test the test system is NCI-H23 lung. Particulars: 10 µM unless noted.
For another test, the system named is NCI-H226 lung. As to conditions: 10 µM unless noted.
Another test deals with NCI-H322M lung. Particulars: 10 µM unless noted.
The subject of the next test is HOP-62 NSCLC. As to conditions: 10 µM unless noted.
For a further test, the system named is NCI-H460 lung. As to conditions: 10 µM unless noted.
The next test deals with HOP-92 NSCLC. Particulars: 10 µM.
A further test concerns NCI-H522 lung. Particulars: 10 µM unless noted.
The next test concerns A549/ATCC NSCLC. Particulars: 10 µM unless noted.
The test system of the next test is 786-0 renal. Particulars: 10 µM unless noted.
A further test concerns COLO 205 colon. As to conditions: 10 µM unless noted.
The subject of a further test is DU-145 prostate. As to conditions: 10 µM unless noted.
A further test concerns K-562 leukemia. Particulars: 10 µM unless noted.
The next test deals with MALME-3M melanoma. As to conditions: 10 µM unless noted.
The subject of another test is MDA-MB-231 breast. As to conditions: 10 µM unless noted.
A further test has as its system SF-268 CNS. Particulars: 10 µM unless noted.
In the next test the test system is SF-295 CNS. As to conditions: 10 µM unless noted.
The next test concerns SF-539 CNS. As to conditions: 10 µM unless noted.
For the next test, the system named is UACC-257 melanoma. Particulars: 10 µM unless noted.
The test system of another test is RXF 393 renal. As to conditions: 10 µM unless noted.

Compounds without any hit were thinned out: in the full panel of roughly 83,000, 20% have a hit.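 How to read the values: 0–100, growth inhibition (40 = 60% inhibited); 0, no net growth; -100 to 0, cell death (-40 = 40% of starting cells died; -100 = all dead).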 A number with no mark means an inactive call. Active and inactive are the calls of the source. How the source made its calls: active means growth percent below 10; inactive means the rest.

For `COc1ccc(Cn2cc3c(c2-c2cc(OC)c(OC)c(OC)c2)CCc2c(CN4CCCC4)noc2-3)cc1`, the growth in the test on NCI-H23 lung was 7.29% (active); in the test with NCI-H226 lung, 61.7%; in the test with NCI-H322M lung it was 51.8%; in the test with HOP-62 NSCLC, 33.8%; in the test on NCI-H460 lung, 9.59% (active); in the test with HOP-92 NSCLC, 75.5%. Besides, the growth with NCI-H522 lung is 28.2%; in the test on A549/ATCC NSCLC it was 25.8%; in the test on 786-0 renal, 47.9%; in the test with COLO 205 colon, 8.39% (active); in the test with DU-145 prostate it was 22.7%; in the test with K-562 leukemia it was 14%. In addition, the growth in the test on MALME-3M melanoma was 19%; in the test on MDA-MB-231 breast it was 36.7%; in the test with SF-268 CNS it was 46.5%; in the test on SF-295 CNS, 12.1%; in the test with SF-539 CNS, 0.316% (active); in the test on UACC-257 melanoma, 77%.
`O=C(CNc1nc(-c2cccc([N+](=O)[O-])c2)cs1)Nc1cccc(Cl)c1`: the growth with NCI-H23 lung was 96%; in the test with NCI-H226 lung it was 99.4%; in the test with NCI-H322M lung, 101%; with HOP-62 NSCLC it was 96.6%; in the test on NCI-H460 lung, 113%; with HOP-92 NSCLC it was 104%. For the same compound, the growth with NCI-H522 lung was 98.3%; in the test on A549/ATCC NSCLC it was 108%; with 786-0 renal it was 105%; with COLO 205 colon, 112%; with DU-145 prostate, 112%; with K-562 leukemia, 97.1%. In addition, the growth in the test on MALME-3M melanoma is 104%; with MDA-MB-231 breast it was 101%; in the test with SF-268 CNS it was 99.7%; with SF-295 CNS it was 102%; in the test with SF-539 CNS, 101%; in the test with UACC-257 melanoma, 118%.
As for `COc1c(N2CC3CCCNC3C2)c(F)cc2c(=O)c(C(=O)N/N=C/c3ccc4c(c3)OCO4)cn(C3CC3)c12` (centres undefined), the growth in the test with NCI-H23 lung is 81.8%; in the test with NCI-H226 lung, 86.5%; with NCI-H322M lung it was 88.3%; with HOP-62 NSCLC, 101%; in the test on NCI-H460 lung it was 79.2%; in the test with HOP-92 NSCLC, 67.4%. Also, the growth was 29.3% with NCI-H522 lung; 70.2% with A549/ATCC NSCLC; 50.3% with 786-0 renal; 85.5% in the test on COLO 205 colon; 68.9% in the test on DU-145 prostate; 2.44% (active) with K-562 leukemia. The growth with MALME-3M melanoma was 90.3%; in the test with MDA-MB-231 breast, 41.3%; in the test with SF-268 CNS, 79.4%; with SF-295 CNS, 44.2%; in the test with SF-539 CNS, -60.4% (active); with UACC-257 melanoma it was 85.3%.
For the compound `CS(=O)(=O)Nc1cc(-c2ccc3ncc(C#N)c(NCc4cccc(F)c4)c3c2)cnc1Cl`, the growth was -1.85% (active) with NCI-H23 lung; 9.2% (active) with NCI-H226 lung; 12.5% in the test on NCI-H322M lung; -6.39% (active) in the test on HOP-62 NSCLC; 5.88% (active) with NCI-H460 lung; -15.7% (active) in the test with HOP-92 NSCLC. The growth in the test with NCI-H522 lung was 10.7%; in the test with A549/ATCC NSCLC, 7.5% (active); in the test with 786-0 renal, 10.8%; with COLO 205 colon it was -45.9% (active); with DU-145 prostate, 17.8%; with K-562 leukemia it was 14.1%. Moreover, the growth in the test with MALME-3M melanoma is -35.7% (active); with MDA-MB-231 breast, 0.274% (active); with SF-268 CNS it was 3.62% (active); with SF-295 CNS, -21.9% (active); in the test with SF-539 CNS, -26.4% (active); in the test on UACC-257 melanoma it was 1.5% (active).
In the case of `COC(=O)C1(C)CCC[C@]2(C)[C@H]3C[C@H]4C(C(C)C)=C[C@]3(CC[C@@H]12)[C@H]1[C@@H]4[C@@H](OC(=O)c2ccco2)CC[C@@H]1OC(=O)c1ccco1` (some centres undefined), the growth was 104% in the test on NCI-H23 lung; 103% in the test with NCI-H226 lung; 106% in the test on NCI-H322M lung; 96.9% in the test with HOP-62 NSCLC; 117% in the test with NCI-H460 lung; 102% with HOP-92 NSCLC. The growth with NCI-H522 lung is 99.6%; in the test on A549/ATCC NSCLC it was 102%; with 786-0 renal it was 94.3%; with COLO 205 colon, 115%; with DU-145 prostate, 113%; in the test with K-562 leukemia it was 104%. Also, the growth is 108% with MALME-3M melanoma; 101% in the test with MDA-MB-231 breast; 108% with SF-268 CNS; 98.3% with SF-295 CNS; 103% in the test on SF-539 CNS; 110% in the test with UACC-257 melanoma.
For the compound `COc1cc2c(cc1OC)C(Sc1ccc(F)cc1)c1c(nc(N)c(C#N)c1N)O2` (centres undefined), the growth in the test on NCI-H23 lung was -83.1% (active); in the test with NCI-H226 lung, -29.4% (active); with NCI-H322M lung, -74.8% (active); in the test with HOP-62 NSCLC, 10.5%; with NCI-H460 lung, -60.7% (active); in the test on HOP-92 NSCLC it was -29.4% (active). Moreover, the growth was -37.7% (active) with NCI-H522 lung; -30% (active) in the test with A549/ATCC NSCLC; -72.3% (active) in the test on 786-0 renal; -45.3% (active) in the test with COLO 205 colon; -93.3% (active) in the test with DU-145 prostate; 8.27% (active) in the test with K-562 leukemia. The growth with MALME-3M melanoma is -75.1% (active); in the test with MDA-MB-231 breast it was -79% (active); in the test on SF-268 CNS it was -38.3% (active); with SF-295 CNS it was -74.8% (active); in the test on SF-539 CNS, -90.6% (active); in the test with UACC-257 melanoma it was -25% (active).
`ClC(Cl)c1nc(-c2ccco2)n2nc(-c3ccccc3)cc2n1`: the growth is 49.8% in the test on NCI-H23 lung; 97.5% with NCI-H226 lung; -19.4% (active) with NCI-H322M lung; -1.03% (active) in the test with HOP-62 NSCLC; -22.1% (active) with NCI-H460 lung; -9.05% (active) in the test on HOP-92 NSCLC. Further, the growth with NCI-H522 lung is 91.3%; with A549/ATCC NSCLC, -2.21% (active); in the test with 786-0 renal it was 69.3%; with COLO 205 colon, -17% (active); in the test with DU-145 prostate, -24.8% (active); in the test on K-562 leukemia it was 50.6%. Besides, the growth in the test on MALME-3M melanoma is 107%; with MDA-MB-231 breast, -11.1% (active); in the test on SF-268 CNS it was 24.3%; in the test with SF-295 CNS it was -15.4% (active); in the test on SF-539 CNS, -7.97% (active); with UACC-257 melanoma, 54%.
For `Cc1ccc(-n2c(/C=C3\C(=O)Nc4ccccc43)ccc2CO)cc1`, the growth in the test on NCI-H23 lung is 80.6%; in the test on NCI-H226 lung it was 88.2%; in the test with NCI-H322M lung, 103%; in the test with HOP-62 NSCLC, 72.8%; with NCI-H460 lung, 80.3%; in the test with HOP-92 NSCLC it was 84.5%. Also, the growth in the test with NCI-H522 lung is 73.6%; in the test on A549/ATCC NSCLC, 71.3%; with 786-0 renal, 101%; in the test on DU-145 prostate, 92.2%; with K-562 leukemia, 19.2%; in the test with MALME-3M melanoma it was 44%. Moreover, the growth with MDA-MB-231 breast is 64%; in the test on RXF 393 renal it was 66.1%; in the test with SF-268 CNS, 89.5%; with SF-295 CNS it was 69.8%; with SF-539 CNS it was 68.7%; in the test with UACC-257 melanoma it was 85.8%.

The values are drawn from PubChem BioAssay (NCI).
